Data on 8 compounds can be found in PubChem BioAssay.

The subject of experiment [1] is XIP peptide (Xip251-270) binding. Nature of the experiment: small-molecule binders of XIP peptide, primary screen, biochemical, small-molecule microarray, fluorescence 635/667 nm, 0.1 µg/mL protein (AID 1182). Conditions: fluorescent protein binding, 635 nm, higher = more signal, called active from +8 up or from −8 down.
Another experiment relates to XIP peptide (Xip251-270). Nature of the experiment: small-molecule binders of XIP peptide, primary screen, biochemical, small-molecule microarray, fluorescence 635/667 nm, 0.5 µg/mL protein (AID 1183). The following applies: small-molecule microarray binding, fluorescence 635 nm; higher = more signal.
Experiment [2] in a line: Plasmodium falciparum growth inhibition, primary screen, strain 3D7, DAPI fluorescence, 100 nL (AID 1184).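 Further: parasites grown inside human red blood cells in medium with human serum.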 The following applies: P. falciparum 3D7 growth, 3 d, higher = more signal.
Experiment [3] deals with Homeobox protein Hox-A13 (Mus musculus) (UniProt Q62424). Briefly: inhibitors of HoxA13-DNA binding, primary screen, biochemical, fluorescence polarization, labeled oligonucleotide (AID 1185). The following applies: 15 min, higher = more signal, called active from +8 up or from −8 down.
Homeobox protein Hox-A13 (Mus musculus), sequence (Q62424 whole entry, looked up): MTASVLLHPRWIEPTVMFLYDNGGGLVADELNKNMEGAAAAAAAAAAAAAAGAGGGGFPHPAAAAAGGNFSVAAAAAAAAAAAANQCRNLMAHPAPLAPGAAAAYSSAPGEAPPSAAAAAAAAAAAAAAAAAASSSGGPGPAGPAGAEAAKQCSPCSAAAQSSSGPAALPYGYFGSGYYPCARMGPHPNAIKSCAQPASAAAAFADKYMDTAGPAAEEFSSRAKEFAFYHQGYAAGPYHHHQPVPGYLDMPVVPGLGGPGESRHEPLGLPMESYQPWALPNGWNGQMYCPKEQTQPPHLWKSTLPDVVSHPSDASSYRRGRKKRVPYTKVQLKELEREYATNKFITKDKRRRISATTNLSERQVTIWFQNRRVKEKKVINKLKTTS

SMILES strings stand for the structures. The source made the active and inactive calls.

As for `CN1CCc2nc(-c3ccccc3)c(-c3ccccc3)cc2C1`, the composite z-score in experiment [1] was -0.368 (inactive); with XIP peptide (Xip251-270), 0.0309. In addition, the figures for the z-score in experiment [2] and in experiment [3] were 0.309 and -0.07 (inactive), respectively.

On to `C[C@H]1CC[C@H]2C(=O)N[C@H](Cc3ccccc3)C(=O)N2[C@@H]1c1ccccc1`, for which the composite z-score is 0.469 (inactive) in experiment [1] and 0.647 in the experiment with XIP peptide (Xip251-270). Also, the results for the z-score in experiment [2] and in experiment [3] were 0.388 and -0.879 (inactive), respectively.

As for `CC(C)[C@@H](OCc1ccccc1)[C@H](C)C=NO[C@@H](C)c1cn([C@H](CO)Cc2ccccc2)nn1`, the results for the composite z-score (in experiment [1]; in the experiment with XIP peptide (Xip251-270)) were 0.334 (inactive) and -0.0098, respectively. The z-score in experiment [2] is 0.949; in experiment [3], -5.22 (inactive).

As for `O=C(NCCC[N+]1=CC=NC1c1ccccc1)N1CCCc2nc(-c3ccc(Br)cc3)ccc21` (configuration not stated), the composite z-score is 0.638 (inactive) in experiment [1] and 0.0388 with XIP peptide (Xip251-270). The values for the z-score in experiment [2] and in experiment [3] were -0.449 and -7.21 (inactive), respectively.

As for `CC(CCN1CCCc2nc(C)c(C)cc21)=NO[C@H](C)c1cn([C@@H]2COC[C@H]2O)nn1`, the results for the composite z-score (in experiment [1]; in the experiment with XIP peptide (Xip251-270)) were -0.0434 (inactive) and 0.588, respectively. Moreover, the values for the z-score in experiment [2] and in experiment [3] were 0.612 and -6.65 (inactive), respectively.

`C#CCCCON=C1C[C@@H](O)[C@@H](O)[C@@H]2[C@@H]3C(=O)N(C4CCCCC4)C(=O)[C@@H]3CC[C@@H]12`: the composite z-score in experiment [1] is 0.481 (inactive); with XIP peptide (Xip251-270) it was 0.0169. The z-score in experiment [2] was 0.204; in experiment [3] it was -4.64 (inactive).

Take `C#CCCCON=C1C[C@@H](O)[C@@H](O)[C@@H]2[C@@H]3C(=O)N(C[C@@H]4CCCO4)C(=O)[C@@H]3CC[C@@H]12`: the composite z-score in experiment [1] is 0.141 (inactive); in the experiment on XIP peptide (Xip251-270) it was 0.384. Besides, the z-score in experiment [2] is 1.38; in experiment [3] it was 0.866 (inactive).

As for `CCOC(=O)CCN1C(=O)[C@H]2[C@H]3[C@H](O)[C@H](O)CC(=NOCC=C(C)CCC=C(C)C)[C@H]3CC[C@H]2C1=O`, the composite z-score in experiment [1] was -0.322 (inactive); with XIP peptide (Xip251-270), -0.206. In addition, the z-score was 0.241 in experiment [2] and 0.765 (inactive) in experiment [3].
